We go through 39 sequences from the OligoGym collection.
Also: reference of the scale not given here.

In the first test the target is CADM4. Description: pooled miR-30 sensor sort-seq; sequence = guide strand. The following applies: shRNA.
Regarding TTTCAGCTCCTTGCGGTCCCGG, the sensor-assay potency score (higher = more potent) was -0.888.
Same read-out and setting: the result for TCTGTCTGTACTTCCTGTCCTG reads 0.306; that for TTTGCTGGTTCCTTGCAGCTGG, 0.149.
Still for that read-out and setting: in the case of TTCTGCCGTACCGAGCACCAGA it was -1.21; in that of TTACGGTCCACACGAAACCGTA, -1.33; in that of TTATTGGACGCCTCGCAAGTGT, -0.6.
Same read-out and setting: the result for TGGATGACAACTATGGACCCAT reads -0.33; that for TTCTCTGTCTGTACTTCCTGTC, -0.0405.
Consider AAGCTGGAAACGCTCATCCTTC, for which the sensor-assay potency score (higher = more potent) is -1.15.
In the case of ACATATGATCAGAAACACCAGC, the sensor-assay potency score (higher = more potent) was -1.09.

For another test, the target named is CALB1. The description is as above. The following applies: shRNA.
For TTCGGTACAGCTTCCCTCCATC, the sensor-assay potency score (higher = more potent) is -0.593.
Still for that read-out and setting: in the case of TCTTGTTCAACTATATTTGTGA it was 0.29; in that of TTCTCTGACAGTAAGTTTGTTG, -0.382.
For ATTCTTCTCGCACAGATCCTTC, the sensor-assay potency score (higher = more potent) is -1.06.
For the sequence TTTTGTGTCATCAACAGTCTTG, the sensor-assay potency score (higher = more potent) was determined as 0.226.
The same measure, in the same setting: in the case of TAAGCATAGACTTTCTTCTTTT it was -0.786; in that of TAAATCTGTAATGAGACTGTTA, 0.457.
The same measure, in the same setting: in the case of TATTTTTCCATCATCTCTTTGC it was -0.281; in that of AAACAGTATAGAAACAAGCTGA, -0.0132; in that of TGTAATATTATTAATATCCAGA, -0.351.
On the same count and under the same terms, in the case of TTAGGTCTGTATACTCGGCTAA it was -0.144.
As for TTGATTGGTAAACTAAATCTGT, the sensor-assay potency score (higher = more potent) was -0.119.
The same measure, in the same setting: in the case of TTAGATACAGTGTATCACTAGC it was 0.553; in that of TTTGTGTCATCAACAGTCTTGT, 0.294.
Still for that read-out and setting: in the case of TGTCACATCAACTTGAACCGAT it was 0.787; in that of TATAAAAGAAAATACAGCCTAC, -0.236; in that of TTCCCTTGTCACATCAACTTGA, 0.335.
On the same count and under the same terms, in the case of TATGTATCCATTGCCGTCCTGA it was -0.391.
For TATTCTTCTCGCACAGATCCTT, the sensor-assay potency score (higher = more potent) worked out at 0.132.
Same read-out and setting: in the case of TAAGCTTAGAAATATTTTGTGG it was -0.267; in that of TAGGTCTGTATACTCGGCTAAT, -1.02; in that of TTATTTTTTAGATACAGTGTAT, -0.499.
On the same count and under the same terms, in the case of ATTATTAATATCCAGATCCTGT it was -0.387; in that of TTTAAGAAGAAAATTCTCCTGC, 1.04.

In another test the target is CAMK2N1. The test is described as above. Conditions: shRNA.
AATAACAACCCGCTTGCTCCGG: the sensor-assay potency score (higher = more potent) was -0.79.
Still for that read-out and setting: in the case of TTTCAGCACGTCATCAATCCTA it was -0.00921; in that of TTCAGCACGTCATCAATCCTAT, -0.353.
Regarding TTCAATAACAACCCGCTTGCTC, the sensor-assay potency score (higher = more potent) is 0.0759.
The same measure, in the same setting: the result for TCATCTTCAATAACAACCCGCT reads 0.215.
